The record followed here is PubChem BioAssay (Tox21).

Each structure is given as a SMILES string. Results filed as inconclusive are left out. Calls of active or inactive are those of the source. Calls follow the shape of the dose curve; as a rule, active = well fitted activation curve with a large enough effect in the repeat runs; inconclusive = weak or mixed curves; inactive = flat fitted curve, though single readings scatter.
% is scaled to controls: 0 for no effect and ±100 for the full control effect; potency is read from the fitted curve at half-maximal effect.

The experiment can be described thus: A CellTox Green Cytotoxicity Assay to monitor cytotoxicity in HepG2 cells - 24 hour (AID 1224878). Also: nearly all actives have a fitted effect of over 45% in size. Particulars: CellTox Green fluorescence; series mostly up to 76.8 µM; cytotoxicity: at the top concentration. The source says:
National Center for Advancing Translational Sciences [NCATS]
NIH Chemical Genomics Center [NCGC]
U.S. Environmental Protection Agency [EPA]
National Institutes of Environmental Health Sciences [NIEHS]
National Toxicology Program [NTP]
Cell-based models are critical for drug discovery. Determining the natural cytotoxic effects resulting from test compounds is an essential research activity. A CellTox Green Cytotoxicity Assay to monitor cytotoxicity in real time of continues cell culture during 40 hours of the compound treatment was used to screen Tox21 10K library compounds in HepG2 cells. CellTox Green Cytotoxicity Assay is a nonlytic, homogeneous, biofluorescent method to measure cytotoxicity in cell culture after experimental manipulation. The assay system uses a proprietary asymmetric cyanine dye that is excluded from viable cells but preferentially stains the dead cell's DNA. […] Viable cells produce no appreciable increases in fluorescence. Therefore, the fluorescence signal produced by the binding interaction with dead cell DNA is proportional to cytotoxicity.
The mixture of HepG2 cell suspension and reagents were dispensed at 600cells/6 ul/well in 1536-well tissue culture treated black solid bottom plates using a Multidrop dispenser. After the assay plates were incubated at a 37 C/5% CO2 incubator for 5 hours, 23 nL of compounds dissolved in DMSO, positive and negative controls was transferred to the assay plate by a pintool work station. The plates were incubated at 37 C for 40 hours. The fluorescence intensity were measured at 0h, 8h, 16h, 24h, 32h and 40h time points using ViewLux plate reader during compound treatment.
For `CC(Cc1ccc(O)c(O)c1)C(C)Cc1ccc(O)c(O)c1` (stereo not given), the Potency is 49 µM (active). For `O=c1cc[nH]cc1`, the “cytotoxicity” value is -9.6% (inactive). For `C/C(=N\[Si](C)(C)C)O[Si](C)(C)C`, the “cytotoxicity” value is 8.55% (inactive). With `Oc1ccc(Cl)cc1C1CCCC1`, the Potency was 54.9 µM (active). Turning to `Nc1cc([N+](=O)[O-])ccc1Cl`, the “cytotoxicity” value is 11.2% (inactive).

On to `Cc1ccc(S(=O)(=O)C(I)I)cc1`, for which the Potency was 49 µM (active). Take `CCN(CC)c1ccc(C=O)cc1`: the “cytotoxicity” value was -6.37% (inactive). On the same count and under the same terms, the value for `CC(c1cc(C(C)(C)C)cc(C(C)(C)C)c1O)c1cc(C(C)(C)C)cc(C(C)(C)C)c1O` was -0.576% (inactive); that for `CCCCCCCCCCCC(=O)Cl` was 0.16% (inactive).

On to `C/C=C/C(=O)OCC(C)C`, for which the “cytotoxicity” value is 1.86% (inactive). Take `Oc1cccc2c(O)cccc12`: the “cytotoxicity” value is -11.7% (inactive). The same measure, in the same setting: the value for `CCC(O)CO` (stereo not given) was -13.2% (inactive). Still for that read-out and setting: the value for `O=C(N[C@H](CO)[C@H](O)c1ccc([N+](=O)[O-])cc1)C(Cl)Cl` was -5.44% (inactive).

`[Cl][Eu]([Cl])[Cl]`: the “cytotoxicity” value is -8.89% (inactive). Still for that read-out and setting: the value for `Nc1ccc(Oc2cccc(Oc3ccc(N)cc3)c2)cc1` was 0.394% (inactive); that for `COC(=O)c1ccc([N+](=O)[O-])cc1` was -12.9% (inactive); that for `O=C(c1ccccc1)c1ccc(Cl)cc1` was 1.26% (inactive).

As to `NCc1ccco1`, the “cytotoxicity” value is -0.836% (inactive). Same read-out and setting: the value for `O=[N+]([O-])c1ccc(O)c2ncccc12` was 17.5% [at 35.3 µM] (inactive). Regarding `CN(C[C@@H](CC[N+]12CCC(C3CCCCC3)(CC1)CC2)c1ccc(Cl)c(Cl)c1)C(=O)c1cc(C(F)(F)F)cc(C(F)(F)F)c1`, the Potency is 24.5 µM (active).

As for `COc1cc2ncnc(Nc3cccc(Cl)c3)c2cc1OC`, the cytotoxicity was -17.9% [at 15.8 µM] (inactive).

For the molecule `CCCCCCCCCC[N+](C)(CCCCCCCCCC)CCC[Si](OC)(OC)OC`, the Potency was 21.9 µM (active). `CC(C=O)c1ccccc1` (stereo not given): the “cytotoxicity” value was -8.47% (inactive). Same read-out and setting: the same measure for `CC/C=C\C/C=C\C/C=C\CCCCCCCC(=O)OC`: -4.23% (inactive). The same measure, in the same setting: the same measure for `CC(=O)CC(N)=O`: 2.82% (inactive); for `C=C[Si](C)(C)Cl`: -14.5% [at 6.97 µM] (inactive).

As to `Cc1ccc2n[nH]nc2c1`, the “cytotoxicity” value was 5.37% (inactive).

Regarding `Cc1cc(C)c(O)c(C(C)(C)C)c1`, the “cytotoxicity” value was 19.9% (inactive).

On to `Nc1cc([N+](=O)[O-])cc(Cl)c1O`, for which the “cytotoxicity” value was -12.1% (inactive). Consider `CC/C(=C(/c1ccc(O)cc1)c1ccc(OCCN(C)C)cc1)c1ccccc1`, for which the Potency was 18.2 µM (active). Turning to `CSc1nnc(C(C)(C)C)c(=O)[nH]1`, the “cytotoxicity” value was 0.168% (inactive).

Consider `C/C(=C\c1ccc(C(=O)O)cc1)c1ccc2c(c1)C(C)(C)CCC2(C)C`, for which the “cytotoxicity” value was 18.6% [at 35.3 µM] (inactive). Same read-out and setting: the value for `N#Cc1ccc(C/C(=N/NC(=O)Nc2ccc(OC(F)(F)F)cc2)c2cccc(C(F)(F)F)c2)cc1` was -1.02% (inactive). Turning to `CC(CC(C)(C)C)CC(C)(C)CC(C)(C)C` (stereo not given), the “cytotoxicity” value is -11.9% [at 35.3 µM] (inactive). Still for that read-out and setting: the same measure for `CCOC(=O)[C@H](C)O`: 2.34% (inactive); for `CC/C=C(\C)C=O`: -0.0248% (inactive).

On to `CCN(CC)c1ccc2c(c1)Oc1cc(N(CC)CC)ccc1C21OC(=O)c2ccccc21`, for which the Potency is 23.9 µM (active). As for `COCCC(=O)OC`, the “cytotoxicity” value is -1.74% (inactive). For the molecule `CC(=O)Nc1ccc(N=Nc2cc(C)ccc2O)cc1`, the “cytotoxicity” value was -11.3% (inactive). Consider `ClC(c1ccccc1)(c1ccccc1)c1ccccc1`, for which the “cytotoxicity” value is -1.77% (inactive).
